Luciferase inh: Photinus pyralis luciferase inhibition; P08659; purified P. pyralis luciferase, luminescence, biochemical; Potency, µM (titrated, usually from 115 µM), usual class: inhibitors; 76,000 tested, 2.5% active; AID 1347043; also: nearly all actives have a fitted effect of over 65% in size
Target sequence (P08659 whole entry, looked up): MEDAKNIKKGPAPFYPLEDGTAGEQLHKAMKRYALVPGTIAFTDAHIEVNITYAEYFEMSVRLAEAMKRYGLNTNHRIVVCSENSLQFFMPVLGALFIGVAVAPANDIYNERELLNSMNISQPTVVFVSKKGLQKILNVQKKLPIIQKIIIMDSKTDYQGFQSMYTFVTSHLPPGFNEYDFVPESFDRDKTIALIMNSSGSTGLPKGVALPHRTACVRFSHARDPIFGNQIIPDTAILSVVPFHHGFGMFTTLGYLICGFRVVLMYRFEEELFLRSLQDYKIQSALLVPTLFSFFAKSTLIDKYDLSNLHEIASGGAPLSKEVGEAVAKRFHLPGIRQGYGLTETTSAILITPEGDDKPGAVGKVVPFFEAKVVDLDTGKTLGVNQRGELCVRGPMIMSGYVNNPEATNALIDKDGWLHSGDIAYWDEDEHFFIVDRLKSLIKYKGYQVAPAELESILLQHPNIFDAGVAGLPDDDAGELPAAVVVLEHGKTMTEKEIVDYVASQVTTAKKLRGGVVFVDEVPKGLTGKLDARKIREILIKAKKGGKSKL
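Purified P. pyralis luciferase (10nM final) in 50mM Tris acetate pH 7.5, 10mM Mg acetate, 0.01% Tween-20, 0.05% BSA with 10uM D-luciferin and 10uM ATP. Compounds titrated qHTS. Luminescence imaged on CCD.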
NPR1 antag: blocks ANP-stimulated signaling of human Npr1 receptor | HEK293 hNpr1 GloSensor cGMP, ANP-stimulated luminescence | 76,000 tested, 1.6% active | AID 1347048 | Potency, µM (doses to about 46.3 µM), for the others: at the highest dose activity change, negative = inhibition, hits mostly inhibitors | P16066; calls by dose curve; also: nearly all actives have a fitted effect of over 60% in size
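HEK293 cells stably expressing human Npr1 and cGMP GloSensor pGS-40F, loaded 2 h with 2% GloSensor reagent, given compound 30 min at room temperature. Luminescence read before and 20 min after 0.1 nM hNppA.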
HEK293 tox: HEK 293 cell cytotoxicity | HEK 293 viability, ATP luminescence (CellTiter-Glo), 48-72 h | Potency, µM (titrated, usually from 115 µM), for inactives: at the top dose activity change, negative = cytotoxicity, actives largely listed as inhibitors | 94,000 tested, 6.6% active | AID 1345083; also: nearly all actives have a fitted effect of over 60% in size
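HEK 293 cells at 250 cells/well were exposed to compounds by pintool transfer for 48 or 72 hr at 37 degree Celsius, 5% CO2. Viability was read as ATP-coupled luminescence with CellTiter-Glo after 10 min at room temperature.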
NIH3T3 tox: kills NIH 3T3 cells | NIH 3T3 viability, CellTiter-Glo ATP luminescence, 48-72 h | Potency, µM (series often up to 96.7 µM), for inactives: at the highest dose activity change, negative = cytotoxicity, usual class: inhibitors | 94,000 tested, 4.3% active | AID 1345082; also: nearly all actives have a fitted effect of over 55% in size
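NIH 3T3 cells at 400 cells/well received 23 nL of compound by pintool and were incubated 48 or 72 h at 37 °C. Viability was read as ATP-coupled CellTiter-Glo luminescence.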
* = called active by the depositor; i = inactive; ? = inconclusive; [ ] = another dose, or the depositor's remark. In the library only some 11% were active in any assay of this set; here they are far more common. Unless noted, calls follow the shape of the dose curve; as a rule, active = well fitted curve in the direction sought with a large enough effect; inconclusive = small, poorly fitted or top-dose-only effect, or another doubt; inactive = no such curve, though single readings can be large; an effect the other way counts as inactive or inconclusive. % is scaled to controls: 0 for no effect and ±100 for the full control effect; potency is read from the fitted curve at half-maximal effect.

SMILES	Luciferase inh	NPR1 antag	HEK293 tox	NIH3T3 tox
CC(C)NC(=O)NC[C@H]1C[C@@H]2CCN1C[C@@H]2c1cc(-c2ccc3ccccc3c2)nn1C	i	2.3%[70.6 µM]	22.4µM*	28.2µM*
CC(C)NC(=O)OC[C@H]1C[C@@H]2CCN1C[C@@H]2c1cc(C2CCCC2)nc(-c2ccncc2)n1	i	-22.6%	22.4µM*	28.2µM*
COc1cc2c(cc1OCc1ccccc1)N(C(=O)c1ccccc1OC)CC21CCN(C)CC1	i	-1.6%	79.4µM*	28.2µM*
CCC(CC)c1cc([C@H]2CN3CC[C@H]2C[C@@H]3CNC(=O)CSCC(=O)O)nc(-c2ccncc2)n1	i	0.6%	?	?
O=C1Nc2ccccc2CC12CCN(Cc1ccccn1)C2 (stereo not given)	i	-2.4%[70.6 µM]	-29.5%[172 µM]	-8.8%[138 µM]
COc1cc2c(cc1CCc1ccccc1)N(C(=O)c1c[nH]c3ccccc13)CC21CCN(C(C)=O)CC1	i	-19.0%	25.1µM*	22.4µM*
COc1cc2c(cc1OCc1ccccc1)NC(=O)C21CCN(Cc2nccn2C)CC1	?	4.0%[70.6 µM]	?	?
CC(=O)Nc1ccc2n(c1=O)C[C@H]1C[C@@H]2CN(C(=O)c2ccccn2)C1	i	8.4%[70.6 µM]	i	i
O=C(NC1CCCCC1)OC[C@H]1C[C@@H]2CCN1C[C@@H]2c1cc(C2CCCC2)nc(-c2ccncc2)n1	i	?	?	?
COc1ccc2c(c1)C1(CCN(S(=O)(=O)c3ccc(Cl)cc3)C1)C(=O)N2C (stereo not given)	i	-13.7%	50.1µM*	-28.6%
CC[C@H]1CN2CC[C@H]1C[C@@H]2CNC(=O)Nc1ccc(C(C)(C)C)cc1	i	-2.5%[70.6 µM]	70.8µM*	?
COc1ccc(C(=O)NC[C@H]2C[C@@H]3CCN2C[C@@H]3c2cc(-c3ccc(F)cc3)nn2C)cc1	i	-0.2%	?	?
O=C1N(c2ccccn2)C[C@H]2CN(Cc3ccccc3)CCN12	20µM*	-20.5%[70.6 µM]	-7.3%[172 µM]	-12.4%[138 µM]
COc1ccc(-c2cc([C@H]3CN4CC[C@H]3C[C@@H]4CNC(=O)c3ccc(N(C)C)cc3)n(C)n2)cc1	i	1.1%	22.4µM*	?
COc1cc2c(cc1OC1CCCC1)NC(=O)C21CCN(c2ccnc(C)n2)CC1	i	-10.0%[70.6 µM]	?	79.4µM*
O=C1NCCCCCCN(Cc2ccccn2)[C@H]2CCC[C@@H]12	i	-5.6%	?	?
COCC1CN(C)CC12CCN(C(=O)c1cncc(C)c1)CC2 (stereo not given)	i	-12.6%	?	-17.0%
CC[C@H]1CN2CC[C@H]1C[C@@H]2CNC(=O)Nc1cc(OC)cc(OC)c1	i	1.8%[70.6 µM]	-39.6%[172 µM]	?
CN(Cc1ccccc1)Cc1cn(C[C@H]2C[C@@H]3CCN2C[C@@H]3C(=O)Nc2ccccc2)nn1	i	0.0%	?	?
CCNC(=O)NC[C@H]1C[C@@H]2CCN1C[C@@H]2c1cc(-c2ccccc2)nc(C)n1	i	1.8%[70.6 µM]	?	?
C#CCN(C)C[C@H]1CN2CC[C@H]1C[C@@H]2CNS(=O)(=O)c1ccc(C)cc1	i	-8.3%[70.6 µM]	-14.5%[172 µM]	-18.5%[174 µM]
COc1cc2c(cc1OCC1CC1)NC(=O)C21CCN(C(=O)c2cccc(O)c2)CC1	i	3.9%[70.6 µM]	?	-21.8%[138 µM]
Cc1nc(-c2ccc(N(C)C)cc2)cc([C@H]2CN3CC[C@H]2C[C@@H]3CNC(=O)c2ccccc2)n1	i	-2.5%	?	44.7µM*
COc1ccc(-c2cc([C@H]3CN4CC[C@H]3C[C@@H]4CNC(=O)NC3CCCCC3)n(C)n2)cc1	i	-1.4%	?	89.1µM*
Cc1ncc2c(n1)C[C@@H]1CC[C@H]2N1C(=O)c1ccnn1C	i	-0.5%	2.6%	i
SMILES	Luciferase inh	NPR1 antag	HEK293 tox	NIH3T3 tox
COc1cncc(-c2cc3c(cc2OC)C2(CCN(C(C)=O)CC2)C(=O)N3)c1	i	-0.1%[70.6 µM]	-14.5%[172 µM]	31.6µM*
COc1ccc(CC(=O)N2CC3(CCN(C)CC3)c3cc(OC)c(OCc4ccccc4)cc32)cc1	i	6.5%	31.6µM*	?
Cn1nc(C2CCCC2)cc1[C@H]1CN2CC[C@H]1C[C@@H]2CNS(=O)(=O)c1ccccc1	i	0.1%[70.6 µM]	100µM*	112µM*
COc1ccc(-c2cc([C@H]3CN4CC[C@H]3C[C@@H]4CNC(=O)Nc3cccc4ccccc34)n(C)n2)cc1OC	i	2.8%	44.7µM*	?
COCc1cn(C[C@H]2CC3CCN2C[C@@H]3C(=O)Nc2ccccc2)nn1 (stereo not given in full)	i	-0.8%[70.6 µM]	i	2.3%[174 µM]
CC(=O)Nc1ccc(S(=O)(=O)NC[C@H]2C[C@@H]3CCN2C[C@@H]3c2cc(-c3ccc(N(C)C)cc3)nc(C)n2)cc1	?	-2.3%	22.4µM*	25.1µM*
COc1cc2c(cc1OCc1ccccc1)NC(=O)C21CCN(C(=O)c2cccnc2)CC1	i	?	50.1µM*	?
COc1cc2c(cc1OCc1ccccc1)NC(=O)C21CCN(Cc2ccncc2)CC1	i	?	?	?
C=CCN1C[C@@H]2CN(S(=O)(=O)c3cccnc3)C[C@]2(C(=O)O)C1	i	-0.7%	1.2%	1.2%
COc1ccc(S(=O)(=O)NC[C@H]2C[C@@H]3CCN2C[C@@H]3CN(C)Cc2ccccc2)cc1	i	0.6%	-19.9%	-1.5%
COc1cc2c(cc1OCc1ccccc1)N(C(=O)c1ccn(C)n1)CC21CCN(C)CC1	i	3.4%	-20.7%	?
COc1cncc(CN2CCC3(CC2)C(=O)Nc2cc(Oc4ccccc4)c(OC)cc23)c1	i	-26.5%	35.5µM*	?
COc1cc2c(cc1OCc1ccccc1)N(C(=O)c1ccc3[nH]ccc3c1)CC21CCN(C)CC1	i	-2.2%	35.5µM*	22.4µM*
Cn1nc(-c2ccc3ccccc3c2)cc1[C@H]1CN2CC[C@H]1C[C@@H]2CNC(=O)c1cccs1	?	-4.2%	20µM*	25.1µM*
COc1ccccc1-c1cc([C@H]2CN3CC[C@H]2C[C@@H]3COC(=O)Nc2ccc(C(C)C)cc2)n(C)n1	i	-1.0%	28.2µM*	22.4µM*
Cn1nc(-c2ccccc2)cc1[C@H]1CN2CC[C@H]1C[C@@H]2CNS(=O)(=O)Cc1ccccc1	i	5.7%	79.4µM*	79.4µM*
COc1ccc(-c2cc([C@H]3CN4CC[C@H]3C[C@@H]4CNS(=O)(=O)c3ccc(C)cc3)n(C)n2)cc1OC	i	0.5%	39.8µM*	22.4µM*
Cc1ccc(C(=O)NC[C@H]2C[C@@H]3CCN2C[C@@H]3c2cc(-c3ccc(F)cc3)nn2C)cc1	i	-27.3%[70.6 µM]	25.1µM*	25.1µM*
COc1ccc(C(=O)N2[C@H]3CC[C@@H]2c2cnc(-c4ccc(F)cc4)nc2C3)cc1F	i	?	-0.4%	-11.2%
O=S(=O)(NC[C@H]1C[C@@H]2CCN1C[C@@H]2CN1CCc2ccccc21)c1ccc(Cl)cc1	i	3.8%	20µM*	28.2µM*
